# High-throughput results deposited in PubChem BioAssay by National Center for Advancing Translational Sciences (NCATS).
# Rows were chosen to be rich in hits. Some 2.4% of all compounds tested hit in one or more screens of this group.
# D2 antagonist: D2 dopamine receptor (human) antagonism; 340,000 compounds, 2% hits; inhibition, % at 10 µM; P14416; AID 485344; HEK293 TREx D2 cells, calcium flux, dopamine EC80; in the data active = inhibition above about 30%; inactive = below that, where a call was filed; also: 0% is about no effect
# Target sequence (P14416 whole entry, looked up): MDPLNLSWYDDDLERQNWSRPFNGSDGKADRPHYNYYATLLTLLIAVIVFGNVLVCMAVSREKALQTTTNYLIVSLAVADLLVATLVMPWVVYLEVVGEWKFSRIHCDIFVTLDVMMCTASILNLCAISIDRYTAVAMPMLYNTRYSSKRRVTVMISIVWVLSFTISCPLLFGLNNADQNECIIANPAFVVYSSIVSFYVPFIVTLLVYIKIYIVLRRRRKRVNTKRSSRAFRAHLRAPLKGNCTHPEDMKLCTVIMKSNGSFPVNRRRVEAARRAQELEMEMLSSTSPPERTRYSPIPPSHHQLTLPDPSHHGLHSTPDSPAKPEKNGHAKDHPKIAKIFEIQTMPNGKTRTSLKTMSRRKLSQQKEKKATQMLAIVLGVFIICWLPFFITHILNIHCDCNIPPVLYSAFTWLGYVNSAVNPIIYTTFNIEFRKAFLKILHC
#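 Antagonism is scored as inhibition of an EC80 dopamine-evoked calcium signal in a force-coupled, tetracycline-inducible HEK293 T-REx D2 line, with compound present 180 s before agonist.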
# D2 PAM-1: positively modulates the human D2 dopamine receptor allosterically; potentiation, % at 10 µM; AID 485347; P14416; 340,000 compounds, 0.34% hits; HEK293 T-REx D2, calcium flux, EC20 dopamine potentiation;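 active = potentiation over 3 SD above the plate norm, cut at about 30% in these data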; also: 0% is about no effect
#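 Calcium flux readout, no-wash dye, 1 read/s. Inducible HEK293 Trex D2 line, overnight 30 C. Compound alone 180 s (agonist flags), then EC20 dopamine, another 180 s to score potentiation.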
# D2 ag-1: activates the human D2 dopamine receptor. AID 485358. activation, % at 2 µM. 340,000 compounds, 0.53% hits. HEK293 T-REx D2 cells, calcium flux agonist mode;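 active = activation over 3 SD above normal in the single-dose calcium agonist read, cut at about 30% in these data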; also: 0% is about no effect
#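 Tetracycline-induced HEK293 Trex cells with D2 receptor force-coupled to calcium signaling, plated overnight at 30 C and loaded with no-wash calcium dye. Calcium flux read kinetically for 180 s after compound addition; responses flag agonists.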
# D2 ag-2: activates the human D2 dopamine receptor; P14416; DiscoveRx PathHunter D2 beta-arrestin, luminescence, 90 min; 100% = 57 uM dopamine signal; activation, % (test concentration not listed); 360,000 compounds, 0.084% hits; AID 624465; in the data active = activation above about 40%
#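 Agonist mode: compounds alone added to overnight-plated D2 PathHunter cells for 90 min at 37 C, with 57 uM final dopamine (EC100) defining full response. Beta-arrestin recruitment detected by chemiluminescent reagent, read after 1 h at ambient temperature.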
# D2 PAM-2: potentiates the human D2 dopamine receptor allosterically. DiscoveRx D2 beta-arrestin cells, luminescence, 90 min; 100% = 57 uM dopamine signal. P14416. 360,000 compounds, 0.23% hits. AID 624464. potentiation, % (test concentration not listed); in the data active = potentiation above about 50%
#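 PathHunter beta-arrestin assay in DiscoveRx D2 cells. Compounds were added with an EC20 of dopamine (50 nM final) for 90 min at 37 deg C. Luminescence was read 1 h after detection reagent, with 57 uM dopamine as the EC100 control.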
# * hit, by the source's call; ? = inconclusive; · = no result given; ! = not confirmed by another sample.
SMILES,D2 antagonist,D2 PAM-1,D2 ag-1,D2 ag-2,D2 PAM-2
Cc1ccc(C)c(C(=O)COC(=O)c2ccccc2N2C(=O)C3C4CCC(C4)C3C2=O)c1 (stereo not given),-18,41*,0,0,2
CCOc1cc(-c2noc(N)c2C#N)cc(OCC)c1OCC,1,27,1,41*,130*
COC(C[C@@H](O)CC(=O)[C@@H](C)OCc1ccccc1)OC,7,9,0,-3,-3
COc1ccc(CNC(=O)Nc2cccc(C(F)(F)F)c2)cc1OC,46*,-9,3,-1,-28
O=C(Nc1ncc(S(=O)(=O)c2ccc([N+](=O)[O-])cc2)s1)c1cccc2ccccc12,9,-3,26,-2,62*
Cc1ccc(NC(=O)CN2C(=O)NC(C)(c3ccc(Cl)cc3)C2=O)cc1 (stereo not given),-7,1,3,-3,-6
Cn1c(=O)c(NCCc2ccccc2)c2c3c(cccc31)C(=O)c1ccccc1-2,72*,-11,87*,0,-6
COc1ccc(CN2CCCC(C(=O)c3ccc(SC)cc3)C2)cc1Cn1cccn1 (stereo not given),33*,-18,1,-3,-3
Cc1cc(C)c2c(CC(=O)Nc3nnc(CC(C)C)s3)coc2c1,·,5,1,·,·
O=C(CSc1nccn1Cc1ccc(F)cc1)Nc1nc2ccccc2s1,·,-8,1,·,·
Oc1ccc(N=Cc2ccc(-c3cccs3)s2)cc1,-1,8,0,12,56*
CCc1ccc(CN2CCCC(CNC(=O)c3cc(OC)cc(OC)c3)C2)cc1 (stereo not given),27,-21,-1,-6,-25
CC(=O)N1CCN(Cc2nc3cc([N+](=O)[O-])ccc3n2C)CC1,·,·,·,0,-6
CCC(=O)N1c2ccccc2CC1C(=O)NCCN1CCN(c2cccc(C(F)(F)F)c2)CC1 (stereo not given),·,-22,1,·,·
O=C1CSc2ccc(C(=O)NCC(c3ccco3)N3CCCCC3)cc2N1 (stereo not given),36*,-33,0,-6,-31
CCn1cc([N+](=O)[O-])c(C(=O)Nc2ccn(Cc3ccccc3F)n2)n1,4,2,0,-1,-2
O=C(N/N=C/C=C/c1ccccc1[N+](=O)[O-])c1cccs1,39*,-22,-1,1,-18
O=C(N/N=C/c1ccccn1)C1CC1,32*,-19,1,-1,3
COc1cc(C(=O)OC(C)C(=O)N2CCCC2)cc2c1OCCO2 (stereo not given),67*,2,0,-3,-4
N#Cc1c[nH]n2c(NC3CCCCC3)c(-c3ccc(F)cc3)nc12,·,2,0,·,·
CCOC(=O)c1c(NC(=O)CSc2ncn[nH]2)sc(C)c1C,38*,1,0,2,7
CC1CC(C)CN(S(=O)(=O)c2ccc(NC(=O)C3CSC4(C)CCC(=O)N34)cc2)C1 (stereo not given),-11,30*,0,-3,-1
CCOC(=O)C1(CCOc2ccccc2)CCN(Cc2cccc(-n3cccn3)c2)CC1,-1,-20,0,6,-19
O=C(Nc1ccc(OCc2cc(=O)n3c4c(sc3n2)CCCC4)cc1)c1cccc(F)c1,·,-21,·,·,·
CCn1nnc(NC(=O)c2ccco2)n1,69*,13,0,-2,4
SMILES,D2 antagonist,D2 PAM-1,D2 ag-1,D2 ag-2,D2 PAM-2
C=CCOc1ccc(CN(C)CC(=O)Nc2ccc3c(c2)CCC3)cc1,-23,-3,1,3,-6
CC1(C)CC(=O)C(=Cc2cn(-c3ccccc3)nc2-c2ccc(Cl)cc2)C(=O)C1,32*,5,0,-2,-7
CC(CNC(=O)c1csc2c1CCCCC2)c1ccccc1 (stereo not given),·,-12,1,·,·
COC(=O)CCNC(=O)NC(CCC(C)C)c1c(-n2cccc2)sc2c1CCN(C)C2 (stereo not given),·,1,0,·,·
COc1cc(NC(=S)NCc2cccnc2)cc(OC)c1,1,-3,0,-1,-3
CCOc1ccc(CNC(=O)c2ccc3c(Cl)c4c(nc3c2)CCCC4)cc1,·,6,1,·,·
CCCn1c(Nc2cccc(OC)c2)nc2ccccc21,39*,4,-1,3,-5
Clc1ccc(OCCCCN2CCc3ccccc3C2)cc1,91*,-37,0,-4,-8
Cc1ccc(C)c(N2CCN(CCCNC(=O)Cn3c(=O)c4cccn4c4cccnc43)CC2)c1,63*,-22,0,0,-36
COc1ccc(-n2nc(C(=O)NCC(=O)NCCc3ccc(OC)c(OC)c3)c3ccccc3c2=O)cc1Cl,-21,55*,1,?,23
CC(c1n[nH]c(=S)n1-c1ccccc1)N1CCCCC1 (stereo not given),71*,-7,1,2,2
CN(CC(=O)Nc1cccc(S(=O)(=O)N(C)C)c1)Cc1ccccc1,33*,-28,-1,-1,-8
COc1ccc(-c2cc3ccccc3n2CC(O)CN2CCCCC2)cc1 (stereo not given),43*,-22,1,0,-24
COC(=O)c1ccc(Cl)cc1NC(=O)NC(C)c1c(-n2cccc2)sc(C)c1C (stereo not given),·,-5,0,·,·
CCCCCOc1ccc(/C=C/C(=O)Nc2sc(C)c(C)c2C(=O)OCC)cc1OC,·,-4,·,·,·
CC(NC(=O)c1ccco1)C(=O)N1CCN(C(c2ccccc2)c2ccccc2)CC1 (stereo not given),5,3,-1,-3,57*
Cn1c(=O)c2c(ncn2CC(=O)N2CCCc3ccccc32)n(C)c1=O,4,-2,0,-4,23
Cc1c(C(=O)NCCN(C)C)oc2ccc(S(=O)(=O)N3CCC4(CC3)OCCO4)cc12,33*,·,1,0,-2
COc1ccc(-c2cc3nc(C)c(CCC(=O)NCc4ccccc4Cl)c(C)n3n2)c(OC)c1,·,1,1,·,·
N/C(=N\OC(=O)c1ccc(Cl)c(Cl)c1)c1cccnc1,-4,-9,0,?,117*
Nc1cc(OCC(F)(F)F)cc([N+](=O)[O-])c1,-1,10,-2,0,-10
CC1CC(C)CN(CCOc2ccccc2-c2ccccc2)C1 (stereo not given),79*,-29,-1,-1,-36
COc1ccc(CC2(CO)CCN(Cc3cnn(-c4ccccc4OC)c3)CC2)cc1,79*,-16,1,-5,-24
Cc1ccc(S(=O)(=O)NC(=O)NCCCCNC(=O)NS(=O)(=O)c2ccc(C)cc2)cc1,-3,11,0,0,-2
Cc1ccc(-n2nnc3c(SCC(=O)NCC4CCCO4)ncnc32)cc1 (stereo not given),46*,·,-1,3,-2
CCN(c1ccccc1)S(=O)(=O)c1ccc(Cl)c(C(=O)NCC2CCCO2)c1 (stereo not given),6,31*,0,1,-4
CC1=Nc2ccc(C)cc2/C1=C/c1c(N)n2oc(C)cc2nc1=O,61*!,4,1,-2,-3
